From PubChem BioAssay (NCATS) come the findings set out here.

Unmarked numbers belong to inactive results. Inconclusive results are not listed. Activity calls are given as the source filed them. Unless noted, calls follow the shape of the dose curve; as a rule, active = well fitted curve in either direction with a large enough effect (not every such curve was filed as active); inconclusive = small, poorly fitted or top-dose-only effect, or another doubt; inactive = flat fitted curve, though single readings scatter.

Assay [1] deals with Lysosomal acid glucosylceramidase (Homo sapiens) (UniProt P04062). Description: Glucocerebrosidase-p2 (AID 348; in the data active = potency below about 10 µM; also: potency is read from the fitted curve at half-maximal effect). The note with it: purified GBA, blue fluorogenic substrate, 40 min. In outline: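 Normal human glucocerebrosidase (0.2 nM) with blue fluorogenic substrate (80 uM final) in citrate/phosphate pH 5.9 with 10mM sodium taurocholate, 0.01% tween-20; 40 min RT, NaOH/glycine stop; fluorescence Ex 365/Em 440; AC50 from a titration from 0.6 nM upwards.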

The nature of assay [2]: AP1 Signaling Pathway (AID 357). Also: % is scaled to controls: 0 for no effect and ±100 for the full control effect. The note with it: ME-180 AP-1-bla reporter, EGF-induced, beta-lactamase ratio, 5 h; at 7.69 µM (top of the series) unless noted. Summed up: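 AP-1-bla ME-180 cells with beta-lactamase reporter under AP-1 response element, stimulated with EC50 EGF; compounds titrated, 5 hours at 37 degrees Celsius. CCF4 read at 460/530 nm ratio; positive and negative modulators judged by AC50.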

In assay [3] the target is Cytochrome P450 1A2 (Homo sapiens) (UniProt P05177). In words: p450-cyp1a2 (AID 410; calls by dose curve; also: potency is read from the fitted curve at half-maximal effect;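 as to activity change, negative = inhibition: -100% = full effect of reference inhibitor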). The conditions noted are these: recombinant CYP1A2, luciferin-ME demethylation, luminescence; series mostly up to 11.4 µM. Summed up: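 O-Demethylation of luciferin 6' methyl ether by human CYP1A2 is monitored as luciferase luminescence. Substrate sits at Km (100uM); enzyme is 20nM. Values are scaled to 57 uM furafylline as maximal inhibition.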

The nature of assay [4]: Stat Signaling Pathway (AID 446).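 Also: ME-180 cervical cancer cells given 40 pM IL-6 alongside compound; SIE-controlled beta-lactamase reporter measured as 460/530 nm FRET emission ratio; % is scaled to controls: 0 for no effect and ±100 for the full control effect.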 The note with it: ME-180 SIE beta-lactamase reporter, IL-6 stimulated, 5 h; at 7.69 µM (top of the series) unless noted. In outline: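 Emission at 460 and 530 nm (excitation 405 nm) reports SIE-controlled beta-lactamase in ME-180 cells. Cells received compound with 40 pM IL-6 for 5 hrs at 37 C; data scaled between 300 pM IL-6 and 125 nM JAK-inhibitor controls.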

Assay [5] addresses Glucocorticoid receptor (Homo sapiens) (UniProt P04150). In words: GR-GFP Redistribution (AID 450;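 active = compounds whose dose series gives a full or clear partial fitted curve of increased nuclear translocation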; also: potency is read from the fitted curve at half-maximal effect). The note with it: U2OS GR-GFP nuclear translocation, laser cytometry, 2 h.
Assay [6] has the same target. In words: GR-EFC Redistribution (AID 451; calls by dose curve; also: potency is read from the fitted curve at half-maximal effect). The conditions noted are these: CHO-K1 GR-EFC translocation, beta-gal luminescence, 2 h. In outline: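 Translocation of GR-ED fusion to nuclear EA restores b-gal, read by luminescence after 1 h room-temperature detection. Engineered CHO-K1 biosensor cells, 1,000/well, exposed 2 h at 37 C to titrations up to 46 uM final.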
Assay [7] addresses Mitogen-activated protein kinase 10 (Mus musculus) (UniProt Q61831). Description: JNK3 AlphaScreen Assay (AID 530).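 Also: kinase came from lysate of stimulated human HepG2 cells; signal reports phosphorylation of biotinylated GST-cJun 1-79 at Ser73 with 10 µM ATP; % is scaled to controls: 0 for no effect and ±100 for the full control effect.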 The note with it: JNK3 lysate, c-Jun phosphorylation; series mostly up to 11.4 µM. Summed up:
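qHTS titrations with 15 min compound pre-incubation before adding ATP (10 uM final). Read-out: AlphaScreen of Ser73-phosphorylated biotin-GST-cJun using HepG2 lysate JNK3 activated by IL-1β and TNFα.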

For assay [8], the target named is 3',5'-cyclic-AMP phosphodiesterase 4B (Homo sapiens) (UniProt Q07343). In words: qHTS Assay for Inhibitors of PDE-IV (AID 607; active = well fitted activation curve with a large enough effect in the main read-out, with a control signal flat, not every such curve was filed as active; also: % of control where 0% means no effect). The note with it: HEK293 ACTOne CNG channel cells, membrane potential fluorescence; series mostly up to 22.9 µM. In outline:
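The readout is membrane depolarisation from a cAMP-sensing CNG channel, detected with a potential dye at ex 535/em 590. Cells were HEK293-derived (endogenous PDE-IV) at 1000 cells/well, titrated up to 22.9 uM final.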

Assay [9] can be described thus: qHTS Assay for Identification of Small Molecule Agonists for Hypoxia Response Element Signaling Pathway (AID 914; active = well fitted activation curve with a large enough effect in the signal ratio, with a control signal flat, not every such curve was filed as active; the % refers to the signal ratio; also: % of control where 0% means no effect). The conditions noted are these: ME-180 (cervical carcinoma) HRE-bla reporter, beta-lactamase ratio, CoCl2, 17 h; activation: stronger effect = higher value. Summed up: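 In Opti-MEM containing 0.5% dialyzed FBS and 10 mM HEPES, ME-180 HRE-bla cells received a compound titration and EC50 CoCl2. They were incubated 17 hours, then CCF4-loaded 2.5 hours at room temperature before ratio reading.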
For orientation: In qHTS, concentration-response curves come from the screen itself.

Assay [10] concerns the target Cytochrome P450 2C19 (Homo sapiens) (UniProt P33261). In words: qHTS Assay for Inhibitors and Substrates of Cytochrome P450 2C19 (AID 899; active = well fitted curve in the direction sought with a large enough effect; an effect the other way counts as inactive or inconclusive; also: nearly all actives have a fitted effect of over 60% in size; also: potency is read from the fitted curve at half-maximal effect; as to activity, negative = inhibition: % is scaled to controls: 0 for no effect and ±100 for the full control effect). The note with it: recombinant CYP2C19, luciferin-H EGE luminescence; series mostly up to 11.4 µM. In outline: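 Reactions contain 5nM enzyme, 10uM Luciferin-H EGE (KM) and 50mM KPO4; compound preincubates 10 min at 37C, NADPH regeneration starts turnover for 60 min. Luminescence after detection reagent gives activity.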

Assay [11] deals with Cytochrome P450 2C9 (Homo sapiens) (UniProt P11712). Description: qHTS Assay for Inhibitors and Substrates of Cytochrome P450 2C9 (AID 883; active = well fitted curve in the direction sought with a large enough effect; an effect the other way counts as inactive or inconclusive; also: nearly all actives have a fitted effect of over 60% in size; also: potency is read from the fitted curve at half-maximal effect). The note with it: recombinant CYP2C9, luciferin-H luminescence, 60 min; series mostly up to 11.4 µM. Summed up: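 Turnover of Luciferin-H (100uM, KM) by 10nM human CYP2C9 was measured over 60 min at 37C with NADPH regeneration; inhibitors and some substrates reduce luminescence. Data normalized to sulphaphenazole 57uM.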

Assay [12] deals with Cytochrome P450 2D6 (Homo sapiens) (UniProt P10635). In words: qHTS Assay for Inhibitors and Substrates of Cytochrome P450 2D6 (AID 891; active = well fitted curve in the direction sought with a large enough effect; an effect the other way counts as inactive or inconclusive; also: nearly all actives have a fitted effect of over 60% in size; also: potency is read from the fitted curve at half-maximal effect). The note with it: recombinant CYP2D6, luciferin-ME EGE luminescence; series mostly up to 11.4 µM. In outline:
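Luminescent read-out of luciferin formed by 5 nM human CYP2D6 demethylating 30 uM Luciferin-ME EGE (Km level) over 60 min at room temperature after NADPH regeneration addition. Data normalized to full inhibition by 1.43 uM quinidine.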

Assay [13] has as its target Cytochrome P450 3A4 (Homo sapiens) (UniProt P08684). In words: qHTS Assay for Activators of Cytochrome P450 3A4 (AID 885; active = well fitted curve in the direction sought with a large enough effect; an effect the other way counts as inactive or inconclusive; also: nearly all actives have a fitted effect of over 65% in size). The conditions noted are these: recombinant CYP3A4, Luciferin-PPXE luminescence, 60 min; series mostly up to 11.4 µM. In outline: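 Activators are scored by enhanced luminescence from CYP3A4 conversion of luciferin-PPXE (25uM, equal to KM) to luciferin, after 60 min at RT with an NADPH-regenerating system.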

For assay [14] the target is unchanged. In words: qHTS Assay for Inhibitors and Substrates of Cytochrome P450 3A4 (AID 884; active = well fitted curve in the direction sought with a large enough effect; an effect the other way counts as inactive or inconclusive; also: potency is read from the fitted curve at half-maximal effect; nearly all actives have a fitted effect of over 50% in size). The note with it: recombinant CYP3A4, Luciferin-PPXE luminescence; series mostly up to 57.1 µM. In outline:
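Luminescent readout of luciferin produced by CYP3A4 (20 nM) dealkylation of Luciferin-PPXE, 25 uM (its KM). NADPH-driven reaction ran 60 min at RT after 10 min compound preincubation; data scaled to 57 uM ketoconazole as 100% inhibition.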

Cytochrome P450 2C9 (Homo sapiens), sequence (P11712 whole entry, looked up): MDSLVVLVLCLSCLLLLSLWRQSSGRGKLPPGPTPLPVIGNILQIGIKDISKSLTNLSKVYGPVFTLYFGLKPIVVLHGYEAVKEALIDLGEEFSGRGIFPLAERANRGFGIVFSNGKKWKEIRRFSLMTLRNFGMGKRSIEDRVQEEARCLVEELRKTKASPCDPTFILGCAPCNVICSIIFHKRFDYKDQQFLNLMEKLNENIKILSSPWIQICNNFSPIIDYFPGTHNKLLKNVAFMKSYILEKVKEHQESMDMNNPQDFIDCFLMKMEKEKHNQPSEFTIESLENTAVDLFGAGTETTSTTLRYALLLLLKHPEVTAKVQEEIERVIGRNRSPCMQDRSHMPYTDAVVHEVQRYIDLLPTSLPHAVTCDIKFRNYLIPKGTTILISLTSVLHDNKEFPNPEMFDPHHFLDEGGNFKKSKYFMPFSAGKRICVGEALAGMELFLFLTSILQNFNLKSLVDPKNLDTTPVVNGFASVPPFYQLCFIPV
Lysosomal acid glucosylceramidase (Homo sapiens), sequence (P04062 whole entry, looked up): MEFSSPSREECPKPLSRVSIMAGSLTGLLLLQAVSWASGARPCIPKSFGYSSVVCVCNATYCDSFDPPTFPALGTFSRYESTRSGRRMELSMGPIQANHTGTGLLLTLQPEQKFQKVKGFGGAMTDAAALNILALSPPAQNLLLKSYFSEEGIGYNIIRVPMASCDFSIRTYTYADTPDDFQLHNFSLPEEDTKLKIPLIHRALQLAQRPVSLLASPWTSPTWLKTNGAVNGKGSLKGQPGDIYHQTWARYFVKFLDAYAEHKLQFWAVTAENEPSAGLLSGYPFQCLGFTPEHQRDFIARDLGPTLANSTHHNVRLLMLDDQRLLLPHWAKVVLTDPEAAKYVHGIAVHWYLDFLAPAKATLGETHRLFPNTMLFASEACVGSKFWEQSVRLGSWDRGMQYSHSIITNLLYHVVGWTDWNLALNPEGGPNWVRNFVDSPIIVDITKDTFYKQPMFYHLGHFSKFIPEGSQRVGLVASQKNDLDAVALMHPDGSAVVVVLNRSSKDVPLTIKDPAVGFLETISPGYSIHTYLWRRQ
Cytochrome P450 3A4 (Homo sapiens), sequence (P08684 whole entry, looked up): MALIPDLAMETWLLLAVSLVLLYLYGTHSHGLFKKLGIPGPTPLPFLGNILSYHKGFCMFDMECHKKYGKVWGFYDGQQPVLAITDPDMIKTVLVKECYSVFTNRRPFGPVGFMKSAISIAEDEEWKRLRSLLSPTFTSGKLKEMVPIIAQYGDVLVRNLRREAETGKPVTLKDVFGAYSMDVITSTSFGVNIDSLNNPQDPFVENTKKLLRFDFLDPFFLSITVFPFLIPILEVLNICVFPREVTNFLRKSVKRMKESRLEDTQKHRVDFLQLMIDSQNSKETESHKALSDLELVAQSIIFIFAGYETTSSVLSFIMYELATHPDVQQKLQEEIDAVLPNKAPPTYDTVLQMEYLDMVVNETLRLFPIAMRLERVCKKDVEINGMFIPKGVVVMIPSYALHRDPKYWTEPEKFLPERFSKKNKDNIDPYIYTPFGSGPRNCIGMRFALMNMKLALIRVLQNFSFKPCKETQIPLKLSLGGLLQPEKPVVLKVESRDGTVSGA
Cytochrome P450 1A2 (Homo sapiens), sequence (P05177 whole entry, looked up): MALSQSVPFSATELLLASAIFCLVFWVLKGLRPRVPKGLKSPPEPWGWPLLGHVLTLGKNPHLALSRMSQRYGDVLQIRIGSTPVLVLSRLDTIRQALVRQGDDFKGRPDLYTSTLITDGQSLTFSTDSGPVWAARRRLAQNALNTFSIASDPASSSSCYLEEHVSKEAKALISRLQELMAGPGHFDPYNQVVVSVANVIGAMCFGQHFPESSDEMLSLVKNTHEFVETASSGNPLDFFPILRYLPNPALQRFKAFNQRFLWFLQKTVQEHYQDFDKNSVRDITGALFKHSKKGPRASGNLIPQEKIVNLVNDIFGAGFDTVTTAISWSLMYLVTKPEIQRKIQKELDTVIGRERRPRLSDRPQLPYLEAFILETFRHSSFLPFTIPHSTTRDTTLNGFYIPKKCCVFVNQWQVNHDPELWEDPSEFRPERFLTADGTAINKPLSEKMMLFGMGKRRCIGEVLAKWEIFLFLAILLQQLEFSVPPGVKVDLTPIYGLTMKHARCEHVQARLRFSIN
3',5'-cyclic-AMP phosphodiesterase 4B (Homo sapiens), sequence (Q07343 whole entry, looked up): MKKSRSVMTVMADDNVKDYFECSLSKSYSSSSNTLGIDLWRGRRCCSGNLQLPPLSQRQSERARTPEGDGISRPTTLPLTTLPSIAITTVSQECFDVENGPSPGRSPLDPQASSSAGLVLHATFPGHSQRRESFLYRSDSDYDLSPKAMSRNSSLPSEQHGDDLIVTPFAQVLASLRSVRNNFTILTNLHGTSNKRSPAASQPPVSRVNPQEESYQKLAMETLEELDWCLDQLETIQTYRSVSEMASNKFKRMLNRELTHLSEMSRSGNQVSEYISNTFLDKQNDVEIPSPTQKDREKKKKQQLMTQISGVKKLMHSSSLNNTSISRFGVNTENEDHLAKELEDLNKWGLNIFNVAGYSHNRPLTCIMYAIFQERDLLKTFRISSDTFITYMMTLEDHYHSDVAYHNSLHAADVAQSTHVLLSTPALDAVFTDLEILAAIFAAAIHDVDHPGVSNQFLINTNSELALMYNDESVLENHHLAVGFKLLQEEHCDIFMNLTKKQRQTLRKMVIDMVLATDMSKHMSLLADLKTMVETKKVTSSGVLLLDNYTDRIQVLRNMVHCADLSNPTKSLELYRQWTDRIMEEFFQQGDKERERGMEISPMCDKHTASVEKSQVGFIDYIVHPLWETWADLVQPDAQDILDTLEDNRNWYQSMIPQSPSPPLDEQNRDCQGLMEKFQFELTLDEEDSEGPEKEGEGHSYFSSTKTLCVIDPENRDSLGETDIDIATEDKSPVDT
Cytochrome P450 2C19 (Homo sapiens), sequence (P33261 whole entry, looked up): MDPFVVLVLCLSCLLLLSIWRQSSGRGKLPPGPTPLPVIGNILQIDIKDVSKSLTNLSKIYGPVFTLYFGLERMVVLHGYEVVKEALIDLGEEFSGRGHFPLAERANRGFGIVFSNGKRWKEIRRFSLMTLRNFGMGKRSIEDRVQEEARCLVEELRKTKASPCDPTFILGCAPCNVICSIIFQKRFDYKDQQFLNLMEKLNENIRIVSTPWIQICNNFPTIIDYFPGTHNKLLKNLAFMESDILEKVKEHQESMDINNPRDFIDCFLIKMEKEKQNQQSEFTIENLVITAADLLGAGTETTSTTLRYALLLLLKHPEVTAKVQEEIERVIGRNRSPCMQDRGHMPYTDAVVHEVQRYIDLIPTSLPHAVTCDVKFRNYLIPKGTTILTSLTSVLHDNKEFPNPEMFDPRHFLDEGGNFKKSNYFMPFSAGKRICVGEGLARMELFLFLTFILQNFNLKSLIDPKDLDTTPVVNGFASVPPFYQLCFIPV
Glucocorticoid receptor (Homo sapiens), sequence (P04150 whole entry, looked up, the tested form may be a part): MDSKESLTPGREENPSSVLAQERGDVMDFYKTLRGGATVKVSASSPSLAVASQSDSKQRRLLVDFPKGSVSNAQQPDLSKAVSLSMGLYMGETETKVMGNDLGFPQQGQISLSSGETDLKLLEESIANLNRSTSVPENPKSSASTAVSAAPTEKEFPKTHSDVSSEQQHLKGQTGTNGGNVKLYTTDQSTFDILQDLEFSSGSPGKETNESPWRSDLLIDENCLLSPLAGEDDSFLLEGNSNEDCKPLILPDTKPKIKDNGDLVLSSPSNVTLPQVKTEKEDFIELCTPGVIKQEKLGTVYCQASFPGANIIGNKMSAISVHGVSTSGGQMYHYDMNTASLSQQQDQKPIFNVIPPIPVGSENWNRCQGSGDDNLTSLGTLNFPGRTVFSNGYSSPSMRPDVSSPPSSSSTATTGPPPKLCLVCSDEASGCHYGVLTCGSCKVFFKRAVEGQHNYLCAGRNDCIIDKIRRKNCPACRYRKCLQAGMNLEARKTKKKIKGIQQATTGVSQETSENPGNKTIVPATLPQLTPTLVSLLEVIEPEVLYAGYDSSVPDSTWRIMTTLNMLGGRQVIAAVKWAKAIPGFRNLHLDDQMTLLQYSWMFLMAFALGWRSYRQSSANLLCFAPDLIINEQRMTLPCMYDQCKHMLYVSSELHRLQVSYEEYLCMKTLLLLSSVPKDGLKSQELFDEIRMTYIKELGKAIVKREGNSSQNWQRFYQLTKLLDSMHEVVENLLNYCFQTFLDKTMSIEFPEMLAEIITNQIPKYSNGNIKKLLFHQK
Cytochrome P450 2D6 (Homo sapiens), sequence (P10635 whole entry, looked up): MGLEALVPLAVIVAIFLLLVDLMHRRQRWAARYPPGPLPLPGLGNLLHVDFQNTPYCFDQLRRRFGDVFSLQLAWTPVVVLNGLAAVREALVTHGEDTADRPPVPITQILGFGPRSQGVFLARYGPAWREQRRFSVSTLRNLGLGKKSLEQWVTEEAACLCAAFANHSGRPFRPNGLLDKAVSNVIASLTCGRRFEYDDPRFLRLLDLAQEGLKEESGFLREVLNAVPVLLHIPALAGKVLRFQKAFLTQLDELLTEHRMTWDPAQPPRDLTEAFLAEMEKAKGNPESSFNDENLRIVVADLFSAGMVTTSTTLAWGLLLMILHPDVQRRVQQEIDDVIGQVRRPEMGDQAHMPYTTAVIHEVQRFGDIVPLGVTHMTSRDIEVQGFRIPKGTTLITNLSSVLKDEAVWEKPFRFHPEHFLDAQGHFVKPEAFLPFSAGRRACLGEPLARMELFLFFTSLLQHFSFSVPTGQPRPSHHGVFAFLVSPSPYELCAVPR

On to `CCO[P@]1(=O)OC[C@@H]2O[C@H](n3cnc4c(N)ncnc43)[C@H](O)[C@@H]2O1`, for which the Potency in assay [1] was greater than 11.4 µM; in assay [5], greater than 46 µM; in assay [6] it was greater than 9.22 µM. The activity change, negative = inhibition in assay [2] was -10.8%; in assay [3] it was -15.6% [at 2.29 µM]. Moreover, the activity, negative = inhibition in [4] is -5.06%. Besides, the Potency result in assay [7] and in assay [8] was “inactive” in each case. Also, the activation in [9] was 10.2%.

As to `CCCC1c2c(ccc3ccccc23)Oc2ccc3ccccc3c21`, the Potency was greater than 11.4 µM in assay [1]; 0.631 µM (active) in assay [3]; greater than 46 µM in assay [5]; greater than 9.22 µM in assay [6]; 0.631 µM (active) in assay [10]. For the same compound, the activity change, negative = inhibition in [2] is 11%. The activity, negative = inhibition in [4] is 10.6%. Besides, the Potency result in [7] and in [8] was “inactive” each time.

For the compound `Oc1ccc(Cl)cc1Cc1cc(Cl)cc(Cc2cc(Cl)ccc2O)c1O`, the Potency is greater than 11.4 µM in assay [1]; greater than 46 µM in assay [5]; greater than 9.22 µM in assay [6]; 2.51 µM (active) in assay [11]; 1.26 µM (active) in [10]. Moreover, the activity change, negative = inhibition is -14% in assay [2] and -23.8% [at 2.29 µM] in [3]. For the same compound, the Potency result in [7] and in assay [8] was “inactive” in each case.

Take `CC1(C)N=C(N)N=C(N)N1c1cccc(OCc2cccc([N+](=O)[O-])c2)c1`: the Potency was greater than 11.4 µM in [1], 5.01 µM (active) in assay [3], greater than 46 µM in assay [5] and greater than 9.22 µM in [6]. In addition, the activity change, negative = inhibition in [2] was -5.25%. For the same compound, in assay [4], the activity, negative = inhibition is -5.32%. Also, the Potency result in [7], in [8] and in [10] was “inactive” throughout. For the same compound, the activation in [9] is 5.31%.

`O=C(O)c1ccccc1N[C@H](c1ccccc1)c1ccc2cccnc2c1O`: the Potency was greater than 11.4 µM in [1]; 1.58 µM (active) in assay [3]; greater than 46 µM in assay [5]; greater than 9.22 µM in assay [6]; 3.98 µM (active) in [10]. The activity change, negative = inhibition in assay [2] is 0.796%. Besides, the activity, negative = inhibition in assay [4] was -21.5%. The Potency entry in assay [7] and in [8] was “inactive” in each case.

Consider `Nc1cccc2nsnc12`, for which the Potency is greater than 11.4 µM in assay [1], greater than 46 µM in [5] and greater than 9.22 µM in assay [6]. Also, the activity change, negative = inhibition in [2] was 20.1%; in assay [3] it was -15.3% [at 2.29 µM]. In addition, the activity, negative = inhibition in assay [4] is 2.62%. Further, the Potency result in assay [8], in assay [11], in [12] and in [10] was “inactive” throughout.

Consider `O=C(O)[C@@H]1[C@H](C(=O)O)[C@H]2C(=O)C=C[C@H]1N2Cc1ccccc1`, for which the results for the Potency in assay [1], in assay [5] and in assay [6] were greater than 11.4 µM, greater than 46 µM and greater than 9.22 µM, respectively. Also, the activity change, negative = inhibition was -5.73% in [2] and -3.9% [at 2.29 µM] in assay [3]. For the same compound, the Potency entry in assay [7] and in [8] was “inactive” throughout.

Turning to `O=C(O)/C(=C\c1ccncc1)c1cccc2ccccc12`, the Potency in [1] was greater than 11.4 µM; in assay [3], 3.98 µM (active); in assay [5], greater than 46 µM; in [6], greater than 9.22 µM; in assay [10], 2.51 µM (active). Besides, in [2], the activity change, negative = inhibition was -1.57%. Further, in [4], the activity, negative = inhibition is 7.21%. Besides, the Potency entry in [7] and in assay [8] was “inactive” in each case.

In the case of `COc1ccc(C(=O)CCN(C)C)c2ccccc12`, the Potency in [1] was greater than 11.4 µM; in assay [3], 1.58 µM (active); in assay [5], greater than 46 µM; in assay [6], greater than 9.22 µM; in assay [11], 3.98 µM (active). In assay [2], the activity change, negative = inhibition is -15.5%. Besides, the Potency entry in assay [7], in assay [8] and in assay [13] was “inactive” each time.

For the compound `CC(C)c1cc(C(F)(F)F)nc(NNc2nc(C(C)C)cc(C(F)(F)F)n2)n1`, the Potency in assay [1] was greater than 11.4 µM; in [5] it was greater than 46 µM; in assay [6] it was greater than 9.22 µM; in [14], 3.16 µM (active); in [12], 0.126 µM (active); in assay [10] it was 2.51 µM (active). The activity change, negative = inhibition in assay [2] was -11.8%. For the same compound, the Potency entry in [3], in assay [7], in assay [8] and in [13] was “inactive” each time.

In the case of `O=C(c1cc(Br)ccc1O)c1cc(Br)ccc1O`, the Potency in assay [1] is greater than 11.4 µM; in assay [3] it was 1 µM (active); in [5], greater than 46 µM; in assay [6], greater than 9.22 µM; in assay [10] it was 0.199 µM (active). In [2], the activity change, negative = inhibition was -21.4%. Besides, in assay [4], the activity, negative = inhibition was -28%. The Potency result in [7] and in assay [8] was “inactive” in each case.

Consider `O=[N+]([O-])c1ccc(CSCc2ccc(Cl)cc2)cc1`, for which the Potency was greater than 11.4 µM in assay [1]; 3.98 µM (active) in assay [3]; greater than 46 µM in [5]; greater than 9.22 µM in assay [6]; 0.398 µM (active) in assay [10]. Moreover, the activity change, negative = inhibition in assay [2] is -19.3%. Further, in assay [4], the activity, negative = inhibition was 11.6%. Further, the Potency result in assay [7] and in assay [8] was “inactive” in each case.

Take `OC[C@@H]1O[C@@H](n2cnc3c(SCc4ccccc4)ncnc32)[C@@H](O)[C@H]1O`: the Potency in assay [1] is greater than 11.4 µM; in assay [5] it was greater than 46 µM; in assay [6], greater than 9.22 µM. Also, the results for the activity change, negative = inhibition in [2] and in assay [3] were 3.13% and -17.2% [at 2.29 µM], respectively. In addition, the Potency entry in assay [7] and in assay [8] was “inactive” throughout.

As to `c1cncc(CNc2ncn[nH]2)c1`, the Potency in assay [1] was greater than 11.4 µM; in assay [5], greater than 46 µM; in assay [6], greater than 9.22 µM. Also, the activity change, negative = inhibition in assay [2] is 12.7%. Moreover, the Potency result in [3], in assay [7], in assay [8] and in assay [10] was “inactive” in each case. Also, the activity, negative = inhibition in assay [4] was -1.59%.
